The values that follow come from PubChem BioAssay (Tox21).

Assay [1] is described as follows: qHTS assay to identify small molecule antagonists of the thyroid receptor (TR) signaling pathway - cell viability counter screen (AID 743064). Further: nearly all actives have a fitted effect of over 50% in size. The procedure, abridged: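 Compounds were tested on GH3.TRE-Luc cells in the presence of T3 at 1 nM final. Following 23.5 h at 37 °C, cell viability was quantified by CellTiter-Fluor.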
The nature of assay [2]: qHTS assay to identify small molecule antagonists of the thyroid receptor (TR) signaling pathway (AID 743065). Further: nearly all actives have a fitted effect of over 55% in size. The procedure, abridged: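 GH3.TRE-Luc rat pituitary cells carrying two TR response elements driving luciferase were plated for 4 h, given compound plus 1 nM T3 (final), and incubated 23.5 h at 37 C. ONE-Glo luminescence measured reporter inhibition; CellTiter-Fluor fluorescence tracked cytotoxicity.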
On the technique in general: In qHTS, concentration-response curves come from the screen itself.

In assay [3] the test system is thyroid hormone receptor (rat, GH3 cells). The assay can be described thus: qHTS assay to identify small molecule agonists of the thyroid receptor (TR) signaling pathway (AID 743066; calls by dose curve).
Assay [4] deals with Estrogen receptor (Homo sapiens) (UniProt P03372). The assay can be described thus: qHTS assay to identify small molecule antagonists of the estrogen receptor alpha (ER-alpha) signaling pathway (AID 743069; active means well fitted curve in the direction sought with a large enough effect in the signal ratio in the repeat runs, not every such curve was filed as active; inconclusive means weak or mixed curves, or effect the other way; inactive means no such curve, though single readings can be large or run the other way; the % refers to the signal ratio). The procedure, abridged:
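Screening used a UAS-driven beta-lactamase reporter integrated into HEK293 cells expressing ER-alpha, stimulated with 17beta-estradiol alongside test compounds over 18 hr at 37C; signal came from LiveBLAzer B/G FRET fluorescence.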

Assay [5] in a line: qHTS assay to identify small molecule antagonists of the estrogen receptor alpha (ER-alpha) signaling pathway - cell viability counter screen (AID 743074; calls by dose curve; further: nearly all actives have a fitted effect of over 45% in size).
The target in assay [6] is Estrogen receptor (Homo sapiens) (UniProt P03372). Put plainly: qHTS assay to identify small molecule agonists of the estrogen receptor alpha (ER-alpha) signaling pathway (AID 743075; calls by dose curve).
Assay [7] has the same target. Put plainly: qHTS assay to identify small molecule agonists of the estrogen receptor alpha (ER-alpha) signaling pathway using the BG1 cell line (AID 743079). Further: nearly all actives have a fitted effect of over 20% in size.
The nature of assay [8]: qHTS assay to identify small molecule antagonists of the estrogen receptor alpha (ER-alpha) signaling pathway using the BG1 cell line (AID 743080; calls by dose curve;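 further: BG1 cells stimulated with 17beta-estradiol alongside compound; nearly all actives have a fitted effect of over 25% in size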). The procedure, abridged:
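After 5 days in phenol-red-free 10% charcoal-stripped FBS medium, BG1-Luc-4E2 cells were seeded, left 24 h at 37 C, co-treated with compounds and 17beta-estradiol for 21.5 h, then assayed for viability and luciferase.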

Assay [9] in a line: qHTS assay to identify small molecule antagonists of the estrogen receptor alpha (ER-alpha) signaling pathway using the BG1 cell line - cell viability counter screen (AID 743081).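 Further: compound given together with 17beta-estradiol as the ER stimulus; nearly all actives have a fitted effect of over 45% in size.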
The target of a further assay is Aromatase (Homo sapiens) (UniProt P11511). The assay can be described thus: qHTS assay to identify aromatase inhibitors (AID 743083). Further: nearly all actives have a fitted effect of over 55% in size.

Several values for one entry are separate records, joined by “and”; a condition that tells them apart may be missing. Equal entries are not always repeated. More than one record can exist for a structure, and the calls need not agree. Activity calls are given as the source filed them. Unless noted, the call rests on the fitted dose curve; in most records, active means well fitted curve in the direction sought with a large enough effect in the repeat runs; inconclusive means weak or mixed curves; inactive means no such curve, though single readings can be large; an effect the other way counts as inactive or inconclusive.
Potency means the concentration at half of the fitted maximal effect.

Sequence of Estrogen receptor (Homo sapiens) (P03372 whole entry, looked up): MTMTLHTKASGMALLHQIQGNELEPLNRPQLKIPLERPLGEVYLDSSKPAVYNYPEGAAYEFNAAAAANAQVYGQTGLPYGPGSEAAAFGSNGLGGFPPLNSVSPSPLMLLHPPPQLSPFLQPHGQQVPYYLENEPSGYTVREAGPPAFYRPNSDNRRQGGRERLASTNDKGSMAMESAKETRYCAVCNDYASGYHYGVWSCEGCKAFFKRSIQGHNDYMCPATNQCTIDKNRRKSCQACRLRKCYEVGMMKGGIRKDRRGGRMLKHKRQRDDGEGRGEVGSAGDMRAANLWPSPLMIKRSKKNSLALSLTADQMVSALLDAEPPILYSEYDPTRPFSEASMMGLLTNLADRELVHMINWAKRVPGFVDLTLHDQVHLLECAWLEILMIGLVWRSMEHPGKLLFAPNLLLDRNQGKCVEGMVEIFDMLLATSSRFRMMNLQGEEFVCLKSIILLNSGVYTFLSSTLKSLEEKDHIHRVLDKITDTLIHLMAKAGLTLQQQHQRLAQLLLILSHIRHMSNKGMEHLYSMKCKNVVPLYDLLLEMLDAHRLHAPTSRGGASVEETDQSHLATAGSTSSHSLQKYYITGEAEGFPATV
Sequence of Aromatase (Homo sapiens) (P11511 whole entry, looked up): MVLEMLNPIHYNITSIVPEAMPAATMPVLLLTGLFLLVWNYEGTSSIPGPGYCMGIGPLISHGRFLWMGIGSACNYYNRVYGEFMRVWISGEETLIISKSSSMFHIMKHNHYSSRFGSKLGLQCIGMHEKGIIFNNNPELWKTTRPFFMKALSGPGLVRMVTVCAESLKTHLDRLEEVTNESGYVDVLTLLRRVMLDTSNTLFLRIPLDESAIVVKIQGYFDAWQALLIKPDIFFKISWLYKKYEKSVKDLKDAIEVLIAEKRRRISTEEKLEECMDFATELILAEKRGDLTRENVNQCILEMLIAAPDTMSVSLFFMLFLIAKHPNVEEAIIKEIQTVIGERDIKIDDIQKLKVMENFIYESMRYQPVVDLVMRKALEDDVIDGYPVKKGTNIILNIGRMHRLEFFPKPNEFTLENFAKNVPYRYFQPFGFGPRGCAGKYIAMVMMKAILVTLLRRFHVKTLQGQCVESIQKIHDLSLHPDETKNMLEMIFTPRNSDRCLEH

Take `C=C(C)C(=O)OCCOC(=O)C(=C)C`: the Potency entry in [1], in [2], in [3], in assay [4], in [5] and in assay [6] was “inactive” each time. For the same compound, the Potency entry (in [7]; in assay [8]; in [9]; in the assay with Aromatase (Homo sapiens)) was “inactive” each time.
In the case of `Cc1[nH]c(=O)c(C#N)cc1-c1ccncc1`, the Potency entry in [1], in [2], in [3], in [4], in assay [5] and in [6] was “inactive” throughout. The Potency result (in assay [7]; in [8]; in [9]; with Aromatase (Homo sapiens)) was “inactive” throughout.
Regarding `O=C(/C=C/c1ccccc1)OCc1ccccc1`, the Potency entry in assay [1], in assay [2], in assay [3], in [4], in [5] and in assay [6] was “inactive” in each case. For the same compound, the Potency result (in [8]; in assay [9]; in the assay with Aromatase (Homo sapiens)) was “inactive” each time. In addition, the Potency in assay [7] is 29.8 µM (active).
Regarding `COc1ccccc1/C=C/C=O`, the Potency was 55.9 µM (active) in assay [1] and 62.8 µM (active) in assay [2]. Besides, the Potency result in assay [3], in [4], in assay [5], in [6], in assay [7] and in assay [8] was “inactive” throughout. The Potency result (in [9]; in the assay with Aromatase (Homo sapiens)) was “inactive” each time.
Turning to `OC1CCCCCCCCCCC1`, the Potency entry in assay [1], in assay [2], in assay [3], in assay [4], in assay [5] and in assay [6] was “inactive” each time. For the same compound, the Potency result (in assay [7]; in assay [8]; in assay [9]; with Aromatase (Homo sapiens)) was “inactive” in each case.
With `COc1ccc(C(=O)CC(=O)c2ccc(C(C)(C)C)cc2)cc1`, the Potency in assay [1] was 26.6 µM (active) and 65.8 µM (active); in [2], 29.8 µM (active). For the same compound, the Potency result (in assay [3]; in assay [5]; in assay [9]; with Aromatase (Homo sapiens)) was “inactive” in each case.
Consider `COC(=O)Nc1nc2ccc(S(=O)c3ccccc3)cc2[nH]1` (stereo unspecified), for which the Potency result in [1], in assay [3], in [5], in assay [6], in assay [7] and in [9] was “inactive” each time. For the same compound, the Potency entry with Aromatase (Homo sapiens) is “inactive”. Moreover, the Potency in [2] is 10.6 µM (active) and 15.3 µM (active); in [8], 12.2 µM (active).
On to `O=Cc1ccccc1O`, for which the Potency result in assay [1], in [2], in assay [3], in assay [4], in assay [6] and in assay [8] was “inactive” throughout. The Potency result (in [9]; in the assay with Aromatase (Homo sapiens)) was “inactive” each time.
As for `O=C(Nc1ccc(Cl)cc1)Nc1ccc(Cl)c(Cl)c1`, the Potency is 4.22 µM (active) and 3.44 µM (active) in assay [1]; 2.66 µM (active) and 2.72 µM (active) and 2.73 µM (active) in [2]; 3.47 µM [cytotoxic] (active) in assay [4]; 13.3 µM (active) and 24.2 µM (active) in [8]; 9.64 µM (active) and 13.7 µM (active) with Aromatase (Homo sapiens). In addition, the Potency result in [3], in [6] and in [9] was “inactive” each time.
With `CN(C)CCC=C1c2ccccc2CCc2ccccc21`, the Potency is 23.7 µM (active) and 5.45 µM (active) and 24.3 µM (active) in assay [1]; 26.6 µM (active) and 24.3 µM (active) and 21.7 µM (active) in assay [2]; 54.9 µM [inconclusive] (active) in assay [4]. The Potency entry (in assay [3]; in assay [6]; in assay [7]; in assay [9]; in the assay with Aromatase (Homo sapiens)) was “inactive” throughout.
As to `O=C1OC2(c3cc(Br)c(O)c(Br)c3Oc3c2cc(Br)c(O)c3Br)c2c(Cl)c(Cl)c(Cl)c(Cl)c21`, the Potency in assay [1] was 24.4 µM (active) and 41.6 µM (active); in assay [2], 54.5 µM (active) and 41.6 µM (active); in assay [9] it was 8.64 µM (active) and 18.6 µM (active). Also, the Potency result (in assay [3]; in [4]; in assay [6]; in [7]; in the assay with Aromatase (Homo sapiens)) was “inactive” each time.
With `CC1=CCC(C(C)(C)O)CC1` (stereo unspecified), the Potency result in [1], in assay [2], in assay [3], in [4], in [5] and in assay [6] was “inactive” in each case. In addition, the Potency result (in assay [7]; in assay [8]; in assay [9]; with Aromatase (Homo sapiens)) was “inactive” each time.
As for `S=C(NC1CCCCC1)NC1CCCCC1`, the Potency result in [1], in [2], in assay [3], in [4], in [6] and in [9] was “inactive” each time. Further, the Potency was 48.1 µM (active) in assay [5]; 75.5 µM (active) and 54.5 µM (active) in assay [8].
Regarding `O=CCCCC=O`, the Potency entry in assay [1], in [2], in assay [3], in [4], in assay [5] and in assay [6] was “inactive” each time. Moreover, the Potency result (in [7]; in assay [9]; in the assay with Aromatase (Homo sapiens)) was “inactive” in each case.
As for `OC[C@H]1O[C@@H]2O[C@H]3[C@H](O)[C@@H](O)[C@@H](O[C@H]4[C@H](O)[C@@H](O)[C@@H](O[C@H]5[C@H](O)[C@@H](O)[C@@H](O[C@H]6[C@H](O)[C@@H](O)[C@@H](O[C@H]7[C@H](O)[C@@H](O)[C@@H](O[C@H]8[C@H](O)[C@@H](O)[C@@H](O[C@H]1[C@H](O)[C@H]2O)O[C@@H]8CO)O[C@@H]7CO)O[C@@H]6CO)O[C@@H]5CO)O[C@@H]4CO)O[C@@H]3CO`, the Potency entry in assay [1], in assay [2], in [3], in assay [5] and in assay [9] was “inactive” throughout.
Take `CC(C)CC(C)(O)C#CC(C)(O)CC(C)C` (stereo unspecified): the Potency result in assay [1], in assay [2], in [3], in assay [5] and in assay [9] was “inactive” throughout.
`O=C(c1ccccc1)c1ccc(O)cc1O`: the Potency result (in [1]; in [2]; in assay [4]; in assay [9]; in the assay with Aromatase (Homo sapiens)) was “inactive” each time. The Potency result in [3] was “inactive and 30.6 µM (active)”; in assay [6], 19.9 µM [inconclusive] (active) and 38.9 µM [inconclusive] (active); in assay [7] it was 9.88 µM (active) and 9.69 µM (active).
Take `c1ccc2c(c1)c1cccc3ccc4cccc2c4c31`: the Potency entry in assay [1], in assay [2], in assay [3], in assay [4], in assay [6] and in assay [7] was “inactive” in each case. Besides, the Potency entry (in assay [8]; in assay [9]; in the assay with Aromatase (Homo sapiens)) was “inactive” throughout. Besides, the Potency in assay [5] is 3.07 µM (active) and inactive.
Consider `CCOCCOCCO`, for which the Potency result (in assay [1]; in [2]; in assay [3]; in assay [5]; in assay [9]; with Aromatase (Homo sapiens)) was “inactive” in each case.
Regarding `COc1cccc2c1C(=O)c1c(O)c3c(c(O)c1C2=O)C[C@@](O)(C(=O)CO)C[C@@H]3O[C@H]1C[C@H](N)[C@H](O)[C@H](C)O1`, the Potency entry is “inactive and 1.68 µM (active) and 122 nM (active)” in assay [1]; “inactive and 6.01 µM [inconclusive] (active) and 3.46 µM [inconclusive] (active)” in assay [4]; “inactive and 2.68 µM [inconclusive] (active) and 15.5 µM [inconclusive] (active)” in [6]; “inactive and 27.3 µM (active)” in [9]; “inactive and 6.68 µM (active) and 1.72 µM (active)” with Aromatase (Homo sapiens). Besides, the Potency result in assay [3], in assay [5], in assay [7] and in assay [8] was “inactive” throughout.
As to `Cc1ccc(C)c(O)c1C`, the Potency result in [1], in assay [3], in assay [4], in assay [5], in assay [6] and in assay [7] was “inactive” throughout. Besides, the Potency entry (in [8]; in assay [9]; in the assay with Aromatase (Homo sapiens)) was “inactive” throughout.
